{"source": "the supplement of paper PMC12067093", "about": "“Discovery and optimisation of a covalent ligand for TRIM25 and its application to targeted protein ubiquitination” (Chemical Science, 2025)", "compound": "CC1Cc2ccccc2N1C(=O)C1CCCN(C1)C(=O)CCl (mixture of isomers) [TRIM25 ligand 11 (diastereomer mixture)]", "assay": "probe-labelled cysteine peptide fold change vs DMSO (competition) (log2 fold change); higher = less target engagement (more negative = stronger competition)", "details": "THP-1, incubation time: 4 h", "note": "Of roughly 21,000 targets only a part is listed; those with the largest changes were picked by preference.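 Also: competitive chemoproteomic profiling in live THP-1 cells with an iodoacetamide desthiobiotin (IA-DTB) probe, comparing probe-labelled peptide intensities in compound-treated cells against DMSO-treated controls.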", "data": [{"target": "PARP1_P09874_908_SANYCHTSQGDPIGLILLGEVALGNMYELK (UniProt P09874)", "values": [{"measurement": "probe-labelled cysteine peptide fold change", "setting": "10 µM", "result": -0.146}, {"measurement": "probe-labelled cysteine peptide fold change", "setting": "50 µM", "result": -0.761}]}, {"target": "NEMF_O60524_663_VDESCVWR (UniProt O60524)", "sequence (O60524 whole entry, looked up)": "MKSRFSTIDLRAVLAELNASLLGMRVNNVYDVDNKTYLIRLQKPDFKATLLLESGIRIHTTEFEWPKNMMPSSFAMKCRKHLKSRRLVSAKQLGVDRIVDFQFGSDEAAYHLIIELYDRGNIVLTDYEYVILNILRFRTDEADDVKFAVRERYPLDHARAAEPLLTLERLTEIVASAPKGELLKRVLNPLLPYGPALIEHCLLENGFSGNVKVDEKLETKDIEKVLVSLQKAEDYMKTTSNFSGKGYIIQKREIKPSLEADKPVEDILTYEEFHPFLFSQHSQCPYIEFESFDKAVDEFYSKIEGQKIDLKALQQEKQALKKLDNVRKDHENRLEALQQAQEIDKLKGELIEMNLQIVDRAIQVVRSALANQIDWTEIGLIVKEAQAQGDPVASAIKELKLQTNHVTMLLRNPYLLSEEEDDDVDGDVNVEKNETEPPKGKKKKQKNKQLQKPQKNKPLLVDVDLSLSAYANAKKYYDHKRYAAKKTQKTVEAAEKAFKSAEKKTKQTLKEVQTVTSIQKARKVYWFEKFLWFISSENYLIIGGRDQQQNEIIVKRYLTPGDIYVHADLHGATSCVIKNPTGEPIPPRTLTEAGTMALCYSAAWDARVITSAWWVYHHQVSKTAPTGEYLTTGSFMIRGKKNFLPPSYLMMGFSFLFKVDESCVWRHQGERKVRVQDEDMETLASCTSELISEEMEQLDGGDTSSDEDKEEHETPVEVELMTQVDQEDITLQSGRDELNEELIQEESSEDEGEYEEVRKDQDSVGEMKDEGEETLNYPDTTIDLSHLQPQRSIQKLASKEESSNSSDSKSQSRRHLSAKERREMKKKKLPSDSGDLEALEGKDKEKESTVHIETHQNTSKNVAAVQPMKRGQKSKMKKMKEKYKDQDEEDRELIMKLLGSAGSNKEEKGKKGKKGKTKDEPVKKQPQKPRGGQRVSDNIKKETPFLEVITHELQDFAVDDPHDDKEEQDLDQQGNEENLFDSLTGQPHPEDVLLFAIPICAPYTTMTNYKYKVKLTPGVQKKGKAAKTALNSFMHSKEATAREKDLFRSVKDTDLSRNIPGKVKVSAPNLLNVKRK", "values": [{"measurement": "probe-labelled cysteine peptide fold change", "setting": "10 µM", "result": 0.233}, {"measurement": "probe-labelled cysteine peptide fold change", "setting": "50 µM", "result": 0.569}]}, {"target": "P4HB_P07237_53+56_YLLVEFYAPWCGHCK (UniProt P07237)", "values": [{"measurement": "probe-labelled cysteine peptide fold change", "setting": "10 µM", "result": -0.316}, {"measurement": "probe-labelled cysteine peptide fold change", "setting": "50 µM", "result": -0.77}]}, {"target": "NSUN5_Q96P11_278+279_AGVSCCELAEEDFLAVSPSDPR (UniProt Q96P11)", "values": [{"measurement": "probe-labelled cysteine peptide fold change", "setting": "10 µM", "result": 0.234}, {"measurement": "probe-labelled cysteine peptide fold change", "setting": "50 µM", "result": -0.117}]}, {"target": "NFRKB_Q6P4R8_17_MDSLDHMLTDPLELGPCGDGHGTR (UniProt Q6P4R8)", "sequence (Q6P4R8 whole entry)": "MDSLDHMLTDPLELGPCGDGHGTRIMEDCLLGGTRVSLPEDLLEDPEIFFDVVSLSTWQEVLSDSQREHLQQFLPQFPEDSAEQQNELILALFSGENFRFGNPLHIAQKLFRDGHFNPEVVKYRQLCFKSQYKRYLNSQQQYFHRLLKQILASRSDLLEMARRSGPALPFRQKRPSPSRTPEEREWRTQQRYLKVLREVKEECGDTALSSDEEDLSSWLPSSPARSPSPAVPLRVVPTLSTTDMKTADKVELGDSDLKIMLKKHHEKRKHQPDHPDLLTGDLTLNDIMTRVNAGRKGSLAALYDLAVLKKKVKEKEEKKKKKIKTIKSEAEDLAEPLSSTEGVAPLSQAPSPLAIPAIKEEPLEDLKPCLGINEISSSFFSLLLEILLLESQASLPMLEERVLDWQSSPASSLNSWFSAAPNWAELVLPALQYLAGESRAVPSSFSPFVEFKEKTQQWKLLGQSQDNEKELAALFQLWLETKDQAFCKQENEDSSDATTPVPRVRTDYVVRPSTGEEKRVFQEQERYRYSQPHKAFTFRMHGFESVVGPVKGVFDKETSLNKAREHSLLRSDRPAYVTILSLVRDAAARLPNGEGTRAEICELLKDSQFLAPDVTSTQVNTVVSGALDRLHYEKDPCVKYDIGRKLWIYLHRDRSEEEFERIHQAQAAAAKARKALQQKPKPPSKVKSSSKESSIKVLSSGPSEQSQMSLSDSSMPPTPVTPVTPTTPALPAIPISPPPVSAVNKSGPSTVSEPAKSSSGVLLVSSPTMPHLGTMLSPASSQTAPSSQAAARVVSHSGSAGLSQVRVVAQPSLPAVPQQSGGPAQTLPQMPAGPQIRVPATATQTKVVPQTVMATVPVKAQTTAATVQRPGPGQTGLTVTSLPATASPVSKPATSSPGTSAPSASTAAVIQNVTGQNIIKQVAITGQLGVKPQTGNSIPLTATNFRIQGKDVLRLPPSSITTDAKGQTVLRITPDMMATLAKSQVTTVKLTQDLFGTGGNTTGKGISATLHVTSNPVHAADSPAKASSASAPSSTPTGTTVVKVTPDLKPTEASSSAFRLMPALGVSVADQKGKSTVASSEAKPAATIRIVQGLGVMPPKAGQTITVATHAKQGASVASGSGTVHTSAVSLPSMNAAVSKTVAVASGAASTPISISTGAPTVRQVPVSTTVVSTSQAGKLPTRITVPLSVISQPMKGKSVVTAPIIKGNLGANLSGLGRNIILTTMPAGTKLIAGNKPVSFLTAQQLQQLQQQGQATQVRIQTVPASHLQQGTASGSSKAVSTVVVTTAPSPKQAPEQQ", "values": [{"measurement": "probe-labelled cysteine peptide fold change", "setting": "10 µM", "result": -0.196}, {"measurement": "probe-labelled cysteine peptide fold change", "setting": "50 µM", "result": -1.37}]}, {"target": "PARP1_P09874_845_IEREGECQR (UniProt P09874)", "values": [{"measurement": "probe-labelled cysteine peptide fold change", "setting": "10 µM", "result": -0.00747}, {"measurement": "probe-labelled cysteine peptide fold change", "setting": "50 µM", "result": 0.129}]}, {"target": "NSUN5P1_Q3KNT7-3_149_AAAGACTPPCT<|>NSUN5_Q96P11-2_461_AAAGACTPPCT (UniProt Q96P11+Q3KNT7)", "values": [{"measurement": "probe-labelled cysteine peptide fold change", "setting": "10 µM", "result": 0.129}, {"measurement": "probe-labelled cysteine peptide fold change", "setting": "50 µM", "result": -0.0921}]}, {"target": "PCBP3_P57721_141_LVVPASQCGSLIGK (UniProt P57721)", "sequence (P57721 whole entry, looked up)": "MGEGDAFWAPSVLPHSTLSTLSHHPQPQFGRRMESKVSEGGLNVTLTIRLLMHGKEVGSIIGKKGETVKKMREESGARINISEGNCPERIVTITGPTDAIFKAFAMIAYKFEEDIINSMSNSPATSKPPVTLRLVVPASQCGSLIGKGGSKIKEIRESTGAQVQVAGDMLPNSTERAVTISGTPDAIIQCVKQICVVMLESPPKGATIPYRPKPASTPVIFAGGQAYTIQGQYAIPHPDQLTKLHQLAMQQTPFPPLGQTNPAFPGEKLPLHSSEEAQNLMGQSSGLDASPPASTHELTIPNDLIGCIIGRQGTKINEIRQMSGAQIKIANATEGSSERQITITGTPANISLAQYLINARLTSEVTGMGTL", "values": [{"measurement": "probe-labelled cysteine peptide fold change", "setting": "10 µM", "result": -0.0567}, {"measurement": "probe-labelled cysteine peptide fold change", "setting": "50 µM", "result": -0.121}]}, {"target": "PCBP1_Q15365_293_GYWASLDASTQTTHELTIPNNLIGCIIGR (UniProt Q15365)", "sequence (Q15365 whole entry, looked up)": "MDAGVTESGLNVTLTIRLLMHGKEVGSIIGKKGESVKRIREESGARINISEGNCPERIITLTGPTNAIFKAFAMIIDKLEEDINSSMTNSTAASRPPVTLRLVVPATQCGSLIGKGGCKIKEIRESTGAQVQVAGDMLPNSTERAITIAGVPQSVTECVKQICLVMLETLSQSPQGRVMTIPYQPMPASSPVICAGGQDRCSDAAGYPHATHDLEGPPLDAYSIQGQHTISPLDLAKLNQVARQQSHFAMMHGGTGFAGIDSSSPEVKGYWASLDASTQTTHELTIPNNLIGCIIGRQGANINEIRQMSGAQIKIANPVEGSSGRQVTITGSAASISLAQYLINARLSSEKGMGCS", "values": [{"measurement": "probe-labelled cysteine peptide fold change", "setting": "10 µM", "result": -0.0964}, {"measurement": "probe-labelled cysteine peptide fold change", "setting": "50 µM", "result": -0.174}]}, {"target": "PDHB_P11177_161_GPNGASAGVAAQHSQCFAAWYGHCPGLK (UniProt P11177)", "values": [{"measurement": "probe-labelled cysteine peptide fold change", "setting": "10 µM", "result": 0.0327}, {"measurement": "probe-labelled cysteine peptide fold change", "setting": "50 µM", "result": 0.0759}]}, {"target": "NPM3_O75607_79_VEEEDDAEHVLALTMLCLTEGAKDECNVVEVVAR (UniProt O75607)", "sequence (O75607 whole entry, looked up)": "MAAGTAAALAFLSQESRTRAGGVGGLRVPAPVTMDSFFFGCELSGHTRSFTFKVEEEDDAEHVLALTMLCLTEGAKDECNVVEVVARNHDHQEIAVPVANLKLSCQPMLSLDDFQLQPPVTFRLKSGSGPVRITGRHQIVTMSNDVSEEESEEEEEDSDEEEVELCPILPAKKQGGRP", "values": [{"measurement": "probe-labelled cysteine peptide fold change", "setting": "10 µM", "result": -0.083}, {"measurement": "probe-labelled cysteine peptide fold change", "setting": "50 µM", "result": 0.00371}]}, {"target": "NUP107_P57740_749_EHLCIR (UniProt P57740)", "values": [{"measurement": "probe-labelled cysteine peptide fold change", "setting": "10 µM", "result": 0.128}, {"measurement": "probe-labelled cysteine peptide fold change", "setting": "50 µM", "result": 0.0884}]}, {"target": "PARP14_Q460N5_1274_ECSQQAQQR (UniProt Q460N5)", "sequence (Q460N5 whole entry, looked up)": "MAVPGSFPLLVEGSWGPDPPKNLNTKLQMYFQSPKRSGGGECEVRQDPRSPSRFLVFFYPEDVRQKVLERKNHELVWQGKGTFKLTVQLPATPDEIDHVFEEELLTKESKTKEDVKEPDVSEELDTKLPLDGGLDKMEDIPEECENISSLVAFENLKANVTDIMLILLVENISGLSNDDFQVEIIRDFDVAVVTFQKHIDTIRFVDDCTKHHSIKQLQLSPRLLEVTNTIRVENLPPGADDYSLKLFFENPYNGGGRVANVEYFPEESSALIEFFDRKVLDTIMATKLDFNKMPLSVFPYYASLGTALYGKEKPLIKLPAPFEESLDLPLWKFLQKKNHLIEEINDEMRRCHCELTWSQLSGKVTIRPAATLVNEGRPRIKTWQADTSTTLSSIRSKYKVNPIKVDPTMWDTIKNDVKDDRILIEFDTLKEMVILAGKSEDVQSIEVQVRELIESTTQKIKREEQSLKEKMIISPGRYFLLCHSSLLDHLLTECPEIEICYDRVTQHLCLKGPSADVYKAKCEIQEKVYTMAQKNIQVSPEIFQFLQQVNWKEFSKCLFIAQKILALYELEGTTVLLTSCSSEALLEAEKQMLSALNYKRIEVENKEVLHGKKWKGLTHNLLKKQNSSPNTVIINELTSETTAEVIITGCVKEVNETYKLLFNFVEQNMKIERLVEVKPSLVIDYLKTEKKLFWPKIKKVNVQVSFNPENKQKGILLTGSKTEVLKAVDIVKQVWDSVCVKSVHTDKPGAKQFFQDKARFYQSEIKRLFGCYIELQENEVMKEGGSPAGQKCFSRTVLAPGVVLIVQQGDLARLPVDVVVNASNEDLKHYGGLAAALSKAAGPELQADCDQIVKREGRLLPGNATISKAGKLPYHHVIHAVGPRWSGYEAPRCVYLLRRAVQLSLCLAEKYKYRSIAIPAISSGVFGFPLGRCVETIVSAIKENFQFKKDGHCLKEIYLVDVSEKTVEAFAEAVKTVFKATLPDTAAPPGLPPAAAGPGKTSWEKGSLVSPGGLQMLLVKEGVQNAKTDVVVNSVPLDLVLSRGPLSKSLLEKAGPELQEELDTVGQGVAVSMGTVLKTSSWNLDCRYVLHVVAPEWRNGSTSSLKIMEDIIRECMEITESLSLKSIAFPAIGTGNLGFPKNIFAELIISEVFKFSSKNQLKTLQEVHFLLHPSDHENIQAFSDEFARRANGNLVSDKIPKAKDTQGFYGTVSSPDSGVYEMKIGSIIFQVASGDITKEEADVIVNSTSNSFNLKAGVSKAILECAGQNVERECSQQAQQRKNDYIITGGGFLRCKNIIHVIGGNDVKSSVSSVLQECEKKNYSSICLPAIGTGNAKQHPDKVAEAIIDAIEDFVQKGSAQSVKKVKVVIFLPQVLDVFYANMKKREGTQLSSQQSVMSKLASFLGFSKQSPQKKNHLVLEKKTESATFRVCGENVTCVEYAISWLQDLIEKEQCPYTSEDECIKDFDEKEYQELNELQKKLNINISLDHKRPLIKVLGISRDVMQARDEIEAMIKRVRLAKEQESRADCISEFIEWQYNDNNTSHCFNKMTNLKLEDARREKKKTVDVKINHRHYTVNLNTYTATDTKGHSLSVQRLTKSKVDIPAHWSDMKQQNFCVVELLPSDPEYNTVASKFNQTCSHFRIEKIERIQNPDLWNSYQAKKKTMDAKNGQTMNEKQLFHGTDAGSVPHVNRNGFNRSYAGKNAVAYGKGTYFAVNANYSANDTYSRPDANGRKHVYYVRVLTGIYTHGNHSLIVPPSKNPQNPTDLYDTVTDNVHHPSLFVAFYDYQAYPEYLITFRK", "values": [{"measurement": "probe-labelled cysteine peptide fold change", "setting": "10 µM", "result": 0.0962}, {"measurement": "probe-labelled cysteine peptide fold change", "setting": "50 µM", "result": -0.0412}]}]}
